# High-throughput results from PubChem BioAssay.
# Only some compounds are listed: those with a hit (about 3.2% of all), similar ones and a draw of the others.
# GDH-TPI counter-1: GDH-TPI coupling enzyme inhibitors, primary screen, artefact control for M. tuberculosis FBA inhibitor project, biochemical, absorbance, full deck; GDH-TPI coupled enzyme counterscreen, NADH absorbance; inhibition, % at 4.8 µM; 360,000 tested, 1.2% active; AID 588335, 2011; in the data active = inhibition above about 30%;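 also: 0% = DMSO wells and 100% = wells lacking the enzyme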
# Yp Topo-I inh: Yersinia pestis topoisomerase I inhibitors, primary screen, biochemical, cleavage product accumulation, plate reader, single point; DNA topoisomerase I (Yersinia pestis CO92); 360,000 tested, 0.064% active; Y. pestis Topo-I cleavage product accumulation; activity, % at 10 µM; AID 504884, 2011; in the data active = activity above about 50%, passing the limit was not always enough
# TcdB inh: TcdB glycohydrolase inhibitors, primary screen, biochemical, single point, plate reader; TcdB glycohydrolase enzymatic assay; inhibition, % at 9.99 µM; 350,000 tested, 0.24% active; in the data active = inhibition above about 10%
# Mtb FBA inh: Mtb FBA enzyme inhibitors, primary screen, biochemical, fluorescence, strain H37Rv. purified M. tuberculosis FBA, fluorescence read-out. AID 588726, 2011. 360,000 tested, 2.3% active. Fructose-bisphosphate aldolase (Mycobacterium tuberculosis (strain ATCC 25618 / H37Rv)), …. inhibition, % at 1 µM;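 also: 0% = vehicle and 100% = reference inhibitor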
# PrPC surface inh: inhibitors of human cell surface prion protein PrPC, primary screen, cell-based, TR-FRET; TR-FRET read-out; inhibition, % at 13.8 µM; 370,000 tested, 0.43% active; AID 720596, 2013; in the data active = inhibition above about 24%; also: 0% = median of the test wells and 100% = reference compound wells
# Mtb FBA confirm: M. tuberculosis aldolase blockers, biochemical, fluorescence, strain H37Rv, confirmation; shares compounds with Mtb FBA inh; purified M. tuberculosis FBA, fluorescence read-out; inhibition, % at 1 µM; 5,600 tested, 78% active; AID 651616, 2012;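 also: 0% = vehicle wells and 100% = reference inhibitor wells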
# GDH-TPI counter-2: GDH-TPI coupling enzyme inhibitors, artefact control for M. tuberculosis FBA inhibitor project, biochemical, fluorescence, high throughput. shares compounds with Mtb FBA inh. GDH-TPI coupled enzyme counterscreen. inhibition, % at 1 µM. 5,600 tested, 81% active; in the data active = inhibition above about 10%
# GDH-TPI DR: GDH-TPI coupling enzyme inhibitors, dose response, artefact control for M. tuberculosis FBA inhibitor project, biochemical, fluorescence, IC50 | shares compounds with Mtb FBA inh | 170 tested, 79% active | GDH-TPI coupled enzyme assay, artifact counterscreen | IC50, µM; call rule not given here
# Numbers without * were called inactive; nt = no result given; + = active, no number. Rule as the data show it, unless noted: active = inhibition above about 27%; inactive = the rest.
SMILES,GDH-TPI counter-1,Yp Topo-I inh,TcdB inh,Mtb FBA inh,PrPC surface inh,Mtb FBA confirm,GDH-TPI counter-2,others
Cc1cccc(C=Nc2ccccc2C(N)=O)c1,2.1,-1.3,-6.0,35.6*,14.4,139.9*,100.9*,
O=C(C[C@@H]1C=C[C@@H](NC(=O)c2ccc3c(c2)OCO3)[C@@H](CO)O1)NCc1ccc(Cl)cc1,nt,nt,-0.4,nt,nt,nt,nt,
C[C@H]1CN([C@@H](C)CO)C(=O)c2cc(NS(=O)(=O)c3ccccc3)ccc2O[C@@H]1CN(C)S(=O)(=O)c1cn(C)cn1,nt,nt,-2.2,nt,nt,nt,nt,
C[C@@H]1CN([C@H](C)CO)C(=O)c2cc(NC(=O)Cn3cnnn3)ccc2O[C@@H]1CN(C)CC1CCCCC1,nt,nt,-1.1,nt,nt,nt,nt,
COc1ccc(-c2ccc(C(=O)NCC3CC3)c3occc23)c(C)c1,-0.9,40.4,3.3,57.0*,2.6,45.8*,32.9*,
O=S(=O)(NC[C@@H]1CC[C@H]2[C@H](CN2Cc2cccc(-c3ccccn3)c2)O1)c1ccccc1,nt,nt,0.0,nt,nt,nt,nt,
Cc1ccc(S(=O)(=O)NN2C(=O)c3ccccc3NC2c2cccc(O)c2)cc1 (configuration not stated),0.6,8.8,2.8,3.2,-7.1,nt,nt,
CCCCn1c(N)c(C(=O)NCc2cccs2)c2nc3ccccc3nc21,7.0,15.1,nt,33.1*,-1.9,165.8*,141.8*,
CCC(=O)Nc1ccc2c(c1)OC[C@H](C)N(Cc1cncnc1)C[C@H](C)[C@@H](OC)CN(C)C2=O,nt,nt,-1.4,nt,nt,nt,nt,
COC(=O)c1ccc2c(c1)NC1=C(C(=O)CC(C)(C)C1)C(c1ccncc1)N2 (configuration not stated),31.3*,-7.6,1.4,-0.2,2.5,nt,nt,
C[C@@H]1CN([C@@H](C)CO)C(=O)Cc2cc(N(C)C)ccc2O[C@H]1CN(C)Cc1ccc(C(=O)O)cc1,nt,nt,-11.8,nt,nt,nt,nt,
Cc1c(C)c2ccc(OC(C)C(=O)NC3CCN(Cc4ccccc4)CC3)cc2oc1=O (configuration not stated),-7.0,11.1,2.7,83.6*,-0.7,7.8,-3.0,
CC(=O)N[C@@H]1CC[C@H](CCNC(=O)Nc2ccc(C(F)(F)F)cc2)O[C@@H]1CO,nt,nt,-0.5,nt,nt,nt,nt,
NC(=O)c1nc(-c2ccccc2)c(-c2ccccc2)[nH]c1=O,13.1,-8.0,1.2,67.0*,4.7,37.0*,22.5*,
Cc1c(OC(C)C(=O)O)ccc2c(-c3ccccc3)cc(=O)oc12 (configuration not stated),18.9,-1.5,1.3,34.7*,-3.7,55.1*,39.0*,
COCCCn1cnc2oc3nc4ccccc4nc3c2c1=O,8.7,4.0,nt,100.1*,-69.9,85.7*,64.5*,
N#CCSc1n[nH]c2nc3c(c(=O)n12)C1(CCCC1)Cc1ccccc1-3,-5.8,-2.4,nt,65.8*,-7.7,114.7*,82.7*,
O=C(CSc1nc2ccccc2o1)c1cc2ccccc2oc1=O,12.4,-1.7,nt,54.7*,-5.2,10.5,2.0,GDH-TPI DR=>10
Cc1ccc(C(=O)CC(c2cccs2)S(=O)(=O)c2ccc(C)cc2)cc1 (configuration not stated),2.2,-1.0,0.8,101.5*,2.3,61.2*,28.9*,
O=C(C[C@H]1CC[C@@H](NC(=O)c2ccccn2)[C@H](CO)O1)NCc1cccc(F)c1,nt,nt,-0.6,nt,nt,nt,nt,
CCCc1c(O)c2ccccc2[nH]c1=O,-9.1,-4.0,nt,29.9*,3.7,49.7*,41.6*,
CC(C)c1ccc(C2NC(=O)NC3=C2CCc2ccccc23)cc1 (configuration not stated),4.1,17.3,nt,31.6*,3.0,62.7*,34.8*,
C[C@@H]1CCCCO[C@@H](CN(C)C(=O)Cc2ccccc2)[C@H](C)CN([C@H](C)CO)C(=O)c2cc(NS(=O)(=O)c3cccs3)ccc2O1,nt,nt,0.1,nt,nt,nt,nt,
COc1cc(NC(=O)COc2cc(C)cc3oc(=O)cc(C)c23)cc(OC)c1OC,2.7,-1.6,-0.1,4.9,-5.1,nt,nt,
CC(SCc1nc2sc3c(c2c(=O)[nH]1)CCCC3)C(=O)Nc1ccccn1 (configuration not stated),6.0,4.1,1.4,37.4*,-0.8,127.3*,92.4*,
SMILES,GDH-TPI counter-1,Yp Topo-I inh,TcdB inh,Mtb FBA inh,PrPC surface inh,Mtb FBA confirm,GDH-TPI counter-2,others
CNC(=S)N1N=C(c2ccccc2)CC1c1ccc(OC)c(OC)c1 (configuration not stated),19.9,10.7,nt,-0.4,-14.7,nt,nt,
C/C=C/c1cnc2c(c1)C(=O)N([C@H](C)CO)C[C@H](C)[C@@H](CN(C)Cc1cccc(C(=O)O)c1)O2,nt,nt,0.9,nt,nt,nt,nt,
CN(C(=O)CSc1nc(N)c2c3c(sc2n1)CSC(C)(C)C3)c1ccccc1,2.6,4.5,nt,30.8*,2.2,61.4*,49.3*,
Cc1noc(C)c1S(=O)(=O)N(C)C[C@@H]1Oc2ccc(NS(=O)(=O)c3ccc(Cl)cc3)cc2C(=O)N([C@H](C)CO)C[C@@H]1C,nt,nt,-0.4,nt,nt,nt,nt,
Clc1ccc(/C=N/c2c(-c3ccco3)nc3ccccn23)cc1,14.3,-5.4,nt,7.8,-7.5,nt,nt,
Clc1ccc(C[n+]2c(-c3ccccc3)cc(-c3ccccc3)cc2-c2ccccc2)cc1,14.7,12.6,2.3,37.6*,2.0,21.9,13.4*,
CCCCn1nc2cc(C(=O)NC[C@@H]3CCCO3)ccc2c1OCC,4.9,-8.0,2.0,62.7*,-5.8,124.5*,95.2*,
Cc1nc2nc(CCNS(=O)(=O)c3ccc(Cl)cc3)cn2nc1C,4.3,-10.0,-3.7,72.2*,10.5,61.5*,63.0*,
C[C@@H]1CN([C@@H](C)CO)S(=O)(=O)c2ccc(C#CCN(C)C)cc2O[C@@H]1CN(C)Cc1cccnc1,nt,nt,0.2,nt,nt,nt,nt,
CCCC(=O)Nc1cc(-c2nc3ncccc3o2)ccc1C,11.5,-13.7,nt,60.4*,-3.4,98.6*,64.9*,
CC(C)CCNc1c(-c2cccs2)nc2ccccn12,8.9,17.5,-11.3,46.4*,0.6,37.5*,20.7*,
Cc1ccc(/C=C/C2=NN(C)C(=O)CC2)cc1,15.5,2.3,1.3,2.7,2.1,nt,nt,
CCNC(=O)/C(C#N)=C/c1c(N2CCN(c3ccccc3)CC2)nc2ccccn2c1=O,9.0,19.6,1.4,49.5*,-42.7,26.6,17.4*,
CCOc1ccccc1Oc1c(C)oc2c(CN3CCN(CCO)CC3)c(O)ccc2c1=O,14.9,-5.8,nt,80.3*,-2.8,-11.1,-7.5,
CC(C)Cn1c(-c2cccs2)nc2ccccc21,4.6,2.9,nt,50.8*,15.7,+,151.9*,
COC(=O)N/N=C/c1cn(Cc2ccccc2F)c2ccccc12,27.9,1.0,1.9,9.7,9.8,nt,nt,
CC(C)NC(=O)N(C)C[C@@H]1Oc2c(NC(=O)NC3CCCCC3)cccc2C(=O)N([C@@H](C)CO)C[C@@H]1C,nt,nt,3.0,nt,nt,nt,nt,
